These results are taken from PubChem BioAssay.

Experiment [1] in a line: inhibitors of TNFa-induced NFkB p65 translocation, primary screen, imaging, HUVEC, MLSMR starter and 10KST1 sets (AID 438;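 active means inhibition above 20% together with a positive visual image hit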;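 further: compound added about 3h40 before a 20 min TNFalpha stimulation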;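 on inhibition: signal is the nuclear over cytoplasmic p65 intensity ratio per well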). As to conditions: HUVEC TNFa-induced p65 nuclear translocation; cell count: measured here: nuclei count (cytotoxicity indicator), at 2.08 µM; inhibition: at 2 µM, stronger effect = higher value, 0% TNFa-plus-vehicle, 100% no-TNFa wells.
A short description of experiment [2]: inhibitors of mutant huntingtin aggregation, primary screen, imaging, exon1htt(103Q)mCFP cells, high-content imaging (AID 483;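 active means visual image review flags a hit and inhibition of aggregation exceeds 20%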;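 further: compound exposure lasted 3 days before fixation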;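 on nuclei count: percent of the per-plate median nuclei count of sample wells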). As to conditions: exon1htt(103Q)mCFP cell line, aggregate imaging, at 2 µM; inhibition of aggregation: stronger effect = higher value; nuclei count: measured here: cell count, toxicity.
Experiment [3] can be described thus: inhibitors of E-selectin induction by TNFa, primary screen, imaging, HUVEC, immunofluorescence, MLSMR starter and 10KST1 sets (AID 487;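 active means visually confirmed hit in the image check and inhibition above 20%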;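 on inhibition: signal is fraction of cell area covered by stained E-selectin grains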;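 on nuclei count: 100% = median nuclei count of all wells on the same plate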). As to conditions: HUVEC TNFalpha-induced E-selectin immunofluorescence imaging, at 2 µM; inhibition: stronger effect = higher value; nuclei count: measured here: cell number, toxicity.
Experiment [4] addresses Voltage-gated potassium channel subunit beta-2 (Rattus norvegicus) (UniProt P62483). Kind of experiment: KvBeta enzyme negative modulators, primary screen, biochemical, NADPH fluorescence (AID 622;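 active means fluorescence slope higher than the sample average by over 3 SD, cut at about -0.22 in these data, passing the limit was not always enough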;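 further: slope of raw intensity against log time taken from 70 to 1610 s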). As to conditions: recombinant KvBeta, 4-cyanobenzaldehyde reduction, at 10 µM, stronger effect = higher value.
Experiment [5] shares this target. The experiment can be described thus: KvBeta positive modulators, primary screen, biochemical, NADPH fluorescence (AID 623;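 active means NADPH fluorescence slope more negative than the mean of all samples by about 3 SD, 99.7% confidence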;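 further: fluorescence intensity change per second fitted from 20 to 320 s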). As to conditions: Recombinant KvBeta, NADPH fluorescence decrease slope, 10 min; at 10 µM; stronger effect = lower value.
For experiment [6], the target named is Alpha-2C adrenergic receptor (Homo sapiens) (UniProt P18825). The experiment can be described thus: modulators of alpha2C/GIRK thallium flux, primary screen, cell-based, HEK293 alpha2C/GIRK1/2 (AID 624;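 active means fluorescence slope after compound addition differing from the mean of all screened samples at 99.7% confidence, in either direction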;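 further: slope of fluorescence ratio to pre-addition baseline per second over 15 to 24 s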). As to conditions: thallium flux BTC fluorescence, at 10 µM, actives lie on both sides.
Alpha-2C adrenergic receptor (Homo sapiens), sequence (P18825 whole entry, looked up): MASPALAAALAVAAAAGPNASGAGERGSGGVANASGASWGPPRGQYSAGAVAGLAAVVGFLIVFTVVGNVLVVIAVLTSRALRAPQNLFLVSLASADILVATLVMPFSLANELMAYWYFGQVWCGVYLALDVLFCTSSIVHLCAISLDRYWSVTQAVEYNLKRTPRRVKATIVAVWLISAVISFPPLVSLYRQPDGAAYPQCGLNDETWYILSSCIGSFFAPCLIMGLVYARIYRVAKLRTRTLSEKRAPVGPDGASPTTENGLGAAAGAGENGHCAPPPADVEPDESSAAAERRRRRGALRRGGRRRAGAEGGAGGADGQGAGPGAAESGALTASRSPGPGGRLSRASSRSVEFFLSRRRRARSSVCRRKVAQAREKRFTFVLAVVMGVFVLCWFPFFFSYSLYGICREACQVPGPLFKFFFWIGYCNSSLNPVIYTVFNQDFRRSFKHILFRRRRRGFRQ
A short description of experiment [7]: inhibitors of Sendai virus-induced IRF3 signaling, primary screen, TLR/RLR signaling modifier project, cell-based, Sendai virus stimulus, luciferase, 10K MLSCN set (AID 602276;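 active means inhibition at or above 50% at 10 µM; inactive means inhibition below 50%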;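 further: firefly luciferase from ISG56 promoter only with Renilla not read in this screen; 0% = Sendai virus plus DMSO and 100% = medium plus DMSO without virus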). As to conditions: HEK293 RL24 IRF3 luciferase reporter, at 10 µM, stronger effect = higher value. (Reporter assays use an easily measured gene product as a stand-in for the process of interest.)

The nature of experiment [8]: inhibitors of poly I:C-induced TLR3 signaling, primary screen, cell-based, poly I:C stimulus, luciferase, 10K MLSCN set (AID 602277). As to conditions: HEK293-TLR3 RL24 IRF3 luciferase reporter, at 10 µM, stronger effect = higher value.

SMILES strings stand for the structures. Calls of active or inactive are those of the source.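 How the source made its calls, unless noted: active means inhibition of the reporter signal at or above 50%; inactive means inhibition below 50%.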

Voltage-gated potassium channel subunit beta-2 (Rattus norvegicus), sequence (P62483 whole entry, looked up): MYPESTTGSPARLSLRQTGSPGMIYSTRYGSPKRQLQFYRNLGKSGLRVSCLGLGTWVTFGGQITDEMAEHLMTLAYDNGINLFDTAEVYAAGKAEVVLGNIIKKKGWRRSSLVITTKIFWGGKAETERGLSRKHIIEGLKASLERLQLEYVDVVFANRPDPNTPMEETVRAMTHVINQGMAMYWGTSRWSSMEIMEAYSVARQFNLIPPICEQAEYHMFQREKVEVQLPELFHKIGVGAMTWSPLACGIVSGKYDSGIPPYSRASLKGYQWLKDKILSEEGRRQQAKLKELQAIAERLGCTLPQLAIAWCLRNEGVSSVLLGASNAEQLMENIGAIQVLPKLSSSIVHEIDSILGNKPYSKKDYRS

For `Cc1cccc(-n2c(SCc3cc(=O)n4ccsc4n3)nc3ccccc32)c1`, the cell count in experiment [1] came out at 439. Besides, the inhibition is 5.1% (inactive) in experiment [1], -73.8% (inactive) in experiment [3], -11% (inactive) in experiment [7] and -9.49% (inactive) in experiment [8]. Further, the inhibition of aggregation in experiment [2] is -3.6% (inactive). Moreover, the nuclei count in experiment [2] was determined as 97.1%; in experiment [3] it was 112%. Moreover, the fluorescence slope in experiment [4] is -0.525 (inactive). The NADPH fluorescence slope in experiment [5] is 1.8e-05 (inactive). Besides, the slope in experiment [6] was 0.00495 (inactive).

On to `CCn1c(-c2cc(Br)ccc2O)n[nH]c1=S`, for which the cell count in experiment [1] was 623. The inhibition is -3.8% (inactive) in experiment [1], -27.4% (inactive) in experiment [3], 8.59% (inactive) in experiment [7] and 9.74% (inactive) in experiment [8]. In addition, the inhibition of aggregation in experiment [2] is -0.9% (inactive). The nuclei count in experiment [2] was 112%; in experiment [3], 83.3%. In experiment [4], the fluorescence slope was -0.59 (inactive). Besides, the NADPH fluorescence slope in experiment [5] is -3.5e-05 (inactive). In addition, the slope in experiment [6] was 0.00762 (inactive).

With `Cc1cc(C)n(-c2ccc(N3CCOCC3)nn2)n1`, the cell count in experiment [1] turned out to be 610. Further, the inhibition in experiment [1] is -5.2% (inactive); in experiment [3] it was -27.5% (inactive); in experiment [7], -5.9% (inactive); in experiment [8] it was -11.9% (inactive). Further, the inhibition of aggregation in experiment [2] is -8.5% (inactive). The nuclei count in experiment [2] is 100%; in experiment [3], 120%. Besides, in experiment [4], the fluorescence slope is -0.4 (inactive). For the same molecule, in experiment [5], the NADPH fluorescence slope was -7.8e-06 (inactive). Also, the slope in experiment [6] was 0.0039 (inactive).

With `C=CCn1c(COc2ccc(CC)cc2)nnc1SC/C(O)=C(\C#N)c1nc2ccccc2[nH]1`, the cell count in experiment [1] turned out to be 705. Also, the inhibition in experiment [1] was -4.3% (inactive); in experiment [3] it was -10.1% (inactive); in experiment [7], 21.3% (inactive); in experiment [8], 14.4% (inactive). Further, the inhibition of aggregation in experiment [2] is 3.6% (inactive). The nuclei count worked out at 101% in experiment [2] and 108% in experiment [3]. In experiment [4], the fluorescence slope is -0.379 (inactive). Also, in experiment [5], the NADPH fluorescence slope is 8.9e-06 (inactive). Further, the slope in experiment [6] was 0.0031 (inactive).

In the case of `Cc1ccc(S(=O)(=O)N2CCN(C(=O)c3cc(=O)[nH]c4ccccc34)CC2)c(C)c1`, the cell count in experiment [1] amounted to 539. Besides, the inhibition in experiment [1] was -11.9% (inactive); in experiment [3], 5.3% (inactive); in experiment [7], 17.3% (inactive); in experiment [8], 31% (inactive). Also, the inhibition of aggregation in experiment [2] is -23.6% (inactive). Moreover, the nuclei count is 100% in experiment [2] and 162% in experiment [3]. In addition, the fluorescence slope in experiment [4] was -0.5 (inactive). The NADPH fluorescence slope in experiment [5] was -2.6e-05 (inactive). The slope in experiment [6] is 0.00525 (inactive).

For the molecule `O=C(CCn1c(=O)sc2ccccc21)NCc1ccc2c(c1)OCO2`, the cell count in experiment [1] is 294. Also, the inhibition in experiment [1] was -11.1% (inactive); in experiment [3] it was -28.3% (inactive); in experiment [7], -17% (inactive); in experiment [8], -12.6% (inactive). Also, the inhibition of aggregation in experiment [2] was 15.6% (inactive). Besides, the nuclei count in experiment [2] turned out to be 92.7%; in experiment [3] it was 115%. The fluorescence slope in experiment [4] was -0.353 (inactive). In experiment [5], the NADPH fluorescence slope was -5.2e-05 (inactive). Moreover, in experiment [6], the slope is 0.00437 (inactive).

Regarding `Cn1c(SCC(=O)Nc2ccc(F)cc2)nnc1-c1cccnc1`, the cell count in experiment [1] turned out to be 660. Also, the inhibition was -1.1% (inactive) in experiment [1], -57.8% (inactive) in experiment [3], -0.187% (inactive) in experiment [7] and 21.7% (inactive) in experiment [8]. Besides, the inhibition of aggregation in experiment [2] is 5.2% (inactive). For the same molecule, the nuclei count in experiment [2] was 90.3%; in experiment [3], 110%. Besides, in experiment [4], the fluorescence slope is -0.578 (inactive). In addition, in experiment [5], the NADPH fluorescence slope is -4.7e-05 (inactive). Besides, the slope in experiment [6] was 0.00652 (inactive).

Take `O=S(=O)(NCc1ccccn1)c1ccc2c(c1)OCCO2`: the cell count in experiment [1] is 673. Moreover, the inhibition in experiment [1] was 11.1% (inactive); in experiment [3], -3.6% (inactive); in experiment [7] it was 3.8% (inactive); in experiment [8] it was 5.59% (inactive). Also, in experiment [2], the inhibition of aggregation is -27.1% (inactive). In addition, the nuclei count in experiment [2] was 99.3%; in experiment [3], 102%. In addition, the fluorescence slope in experiment [4] is -0.354 (inactive). For the same molecule, the NADPH fluorescence slope in experiment [5] was -8e-05 (inactive). Besides, in experiment [6], the slope is 0.00513 (inactive).

`Cc1cc(C(F)F)n2nc(C(=O)Nc3ccc(S(=O)(=O)N4CCCCCC4)cc3)nc2n1`: the cell count in experiment [1] came to 602. In addition, the inhibition is -6.2% (inactive) in experiment [1], -59.4% (inactive) in experiment [3], 17.7% (inactive) in experiment [7] and 22.1% (inactive) in experiment [8]. The inhibition of aggregation in experiment [2] was 9.9% (inactive). Further, the nuclei count in experiment [2] worked out at 85.5%; in experiment [3], 96.2%. Moreover, the fluorescence slope in experiment [4] is -0.566 (inactive). For the same molecule, the NADPH fluorescence slope in experiment [5] is 2.4e-05 (inactive). Further, the slope in experiment [6] was 0.00419 (inactive).

With `O=C(NCCCN1CCCC1=O)C1CCN(S(=O)(=O)N2CCOCC2)CC1`, in experiment [1], the cell count was determined as 195. For the same molecule, the inhibition in experiment [1] is 25.3% (active); in experiment [3], 27.7% (inactive); in experiment [7] it was -12.7% (inactive); in experiment [8] it was -7.16% (inactive). Further, the inhibition of aggregation in experiment [2] is 17.1% (inactive). Also, the nuclei count in experiment [2] was determined as 94.9%; in experiment [3], 81.9%. The fluorescence slope in experiment [4] is -0.362 (inactive). For the same molecule, in experiment [5], the NADPH fluorescence slope is -4.9e-05 (inactive). Also, the slope in experiment [6] was 0.00575 (inactive).

With `NC(=O)C1(N2CCCCC2)CCN(C(=O)Nc2ccccc2C(F)(F)F)CC1`, the cell count in experiment [1] is 312. Moreover, the inhibition in experiment [1] is -3.2% (inactive); in experiment [3] it was -133% (inactive); in experiment [7] it was 11.1% (inactive); in experiment [8], 31.2% (inactive). In experiment [2], the inhibition of aggregation is 14.4% (inactive). Also, the nuclei count in experiment [2] was 91.9%; in experiment [3] it was 142%. The fluorescence slope in experiment [4] was -0.445 (inactive). For the same molecule, in experiment [5], the NADPH fluorescence slope is 6.2e-06 (inactive). Moreover, the slope in experiment [6] is 0.00567 (inactive).

`O=C(NCCSc1c[nH]c2ccccc12)c1ccco1`: in experiment [1], the cell count was 686. Further, the inhibition in experiment [1] was -2.4% (inactive); in experiment [3] it was -15.8% (inactive); in experiment [7], 10.1% (inactive); in experiment [8], 32.9% (inactive). The inhibition of aggregation in experiment [2] was -13.1% (inactive). Besides, the nuclei count turned out to be 108% in experiment [2] and 116% in experiment [3]. For the same molecule, the fluorescence slope in experiment [4] is -0.562 (inactive). The NADPH fluorescence slope in experiment [5] was -4e-05 (inactive). For the same molecule, the slope in experiment [6] was 0.00591 (inactive).

As to `COc1ccc(C2CC(c3ccc(C)cc3)Nc3ncnn32)cc1` (stereo not drawn), in experiment [1], the cell count came to 615. For the same molecule, the inhibition in experiment [1] is -0.2% (inactive); in experiment [3], 30.7% (inactive); in experiment [7] it was 7.28% (inactive); in experiment [8], 16.4% (inactive). For the same molecule, the inhibition of aggregation in experiment [2] was -9.1% (inactive). Besides, the nuclei count worked out at 107% in experiment [2] and 98.3% in experiment [3]. In addition, in experiment [4], the fluorescence slope was -0.524 (inactive). Also, the NADPH fluorescence slope in experiment [5] is -2.3e-05 (inactive). The slope in experiment [6] was 0.00685 (inactive).

In general, inhibition refers to the relative decrease from the control value, in per cent.
